PNC inhibitor = perinucleolar compartment assembly inhibition | PC3M PTB-GFP, PNC prevalence imaging, 16 h; stronger effect = lower value | activity change (PNC), negative = inhibition, % at 10 µM | actives 3.1% (n = 140,000) | AID 2417;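 active = readout at or below -70, meaning at least 70% loss of cells showing the perinucleolar compartment, a nuclear body marking cancer cells; inconclusive = readout between -30 and a set limit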;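 also: plate controls were DMSO wells for no effect and camptothecin positive control wells for full effect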
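PC3M cells stably expressing PTB-GFP, 750–1000 cells/well, treated 16 h at 37 °C with compound (23 nl of library stock), in duplicate. After paraformaldehyde fixation and Hoechst stain, imaged at 20x; PNC prevalence scored by image analysis.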
HPGD block = inhibitors of human 15-hydroxyprostaglandin dehydrogenase (HPGD); P15428; purified HPGD, NADH fluorescence kinetic, PGE2 substrate; Potency, µM, for the others: at the top dose activity change, negative = inhibition, usual class: inhibitors; actives 4.3% (n = 150,000); AID 894; also: potency is read from the fitted curve at half-maximal effect
Target sequence (P15428 whole entry, looked up): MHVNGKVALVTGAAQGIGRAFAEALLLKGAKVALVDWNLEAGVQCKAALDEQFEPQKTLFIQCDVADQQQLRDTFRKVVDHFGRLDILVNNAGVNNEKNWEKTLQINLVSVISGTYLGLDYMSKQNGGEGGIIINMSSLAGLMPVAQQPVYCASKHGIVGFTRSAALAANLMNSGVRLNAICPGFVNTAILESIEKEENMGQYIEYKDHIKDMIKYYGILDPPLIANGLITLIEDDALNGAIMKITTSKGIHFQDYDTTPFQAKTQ
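NADH formation kinetics: reaction with 30 uM PGE2 and 1 mM NAD+ (final), 20 nM enzyme, Tris-HCl pH 8 with Tween 20, after 15 min compound preincubation at room temperature. Fluorescence change, last versus first of five reads.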
ALDH1A1 block = blocks purified human ALDH1A1 activity | Purified ALDH1A1, NADH fluorescence, propionaldehyde substrate | Potency, µM (highest dose often 75.3 µM), for inactives: at the top dose activity, negative = inhibition, hits mostly inhibitors | actives 7.3% (n = 220,000) | AID 1030;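 also: potency is read from the fitted curve at half-maximal effect; plate controls were no enzyme wells and a reference inhibitor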
KDM4E inh = blocks human JMJD2E demethylase activity; JMJD2E catalytic domain, FDH-coupled NADH fluorescence (FDH is formaldehyde dehydrogenase); actives 1.6% (n = 230,000); B2RXH2; Potency, µM (top dose mostly 57.1 µM), for the others: top-dose activity change, negative = inhibition, actives largely listed as inhibitors; AID 2147;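 also: potency is read from the fitted curve at half-maximal effect; 0% = wells with enzyme and -100% = buffer wells without enzyme; nearly all actives have a fitted effect of over 50% in size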
Target sequence (B2RXH2 1-337 limits assumed): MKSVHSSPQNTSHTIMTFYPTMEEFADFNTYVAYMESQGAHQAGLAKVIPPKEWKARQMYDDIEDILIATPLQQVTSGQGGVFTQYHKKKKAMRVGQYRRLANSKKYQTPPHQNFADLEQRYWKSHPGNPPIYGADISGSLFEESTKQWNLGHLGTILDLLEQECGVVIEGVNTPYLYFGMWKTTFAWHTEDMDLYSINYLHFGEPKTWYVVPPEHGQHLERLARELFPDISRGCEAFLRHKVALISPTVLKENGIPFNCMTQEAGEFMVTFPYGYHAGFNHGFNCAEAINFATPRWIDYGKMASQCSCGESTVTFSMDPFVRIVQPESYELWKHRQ
The depositor's hits bear a star; ? = inconclusive; · = not tested or not shown; [ ] = dose if it differs, or a comment. Compounds with a hit are over-represented: about 11% of the library has one in this group of screens. Unless noted, calls follow the shape of the dose curve; as a rule, active = well fitted inhibition curve with a large enough effect (not every such curve was filed as active); inconclusive = small, poorly fitted or top-dose-only effect, or another doubt; inactive = no such curve, though single readings can be large or run the other way. Unless noted, % is scaled to controls: 0 for no effect and ±100 for the full control effect.

SMILES	PNC inhibitor	HPGD block	ALDH1A1 block	KDM4E inh
Cc1cc(SC#N)cc(C)c1NC(=O)CCl	-115.1*	?	?	-1.1%
Cc1cccc(C)c1NC(=S)Nc1ccc(Cl)c(Cl)c1	·	·	22.4µM*	-2.2%
Cc1ccccc1CSc1nc2c(c(=O)[nH]1)CCCC2	13.1	3.98µM*	9.5%	2.3%
Cc1ccccc1-n1c(-c2ccncc2)n[nH]c1=S	?	?	15.8µM*	-1.3%
Cn1nnc(NC(=S)NC(=O)c2ccco2)n1	34.8	?	3.55µM*	0.8%
CN(C1CCCCC1)S(=O)(=O)c1ccc(-c2ccccn2)s1	·	·	-15.6%	-1.7%
CCC1CCC(NC(=O)Nc2cccc(OC)c2)CC1 (configuration not stated)	·	·	6.9%	-5.1%
O=C(/C=C\C=C/c1ccc2c(c1)OCO2)N1CCCCC1	·	10µM*	?	?
CCOc1ccc(CCNC(=O)CSc2cc(=O)n(CC)c3ccccc23)cc1OCC	16.1	-6.2%	0.1%	-8.2%
CN(C)CCN(C)Cc1ccccc1Sc1cccc2ccccc12	13.4	-14.3%	?	-3.3%
O=C1Nc2ccccc2C(O)(C(=O)NCc2ccco2)N1c1ccc(Cl)c(Cl)c1 (configuration not stated)	1.3	-22.1%	25.1µM*	3.4%
COc1ccc(N/C(C)=C/C(=S)Nc2ccccc2)cc1	-21.1	-21.7%	?	0.4%
Cc1ccc(NC(=S)NC(NC(=O)c2ccco2)C(Cl)(Cl)Cl)cc1 (configuration not stated)	-6.4	-23.1%	28.2µM*	2.8%
CC(C)(C)N1C(=O)c2ccc(C(=O)Nc3nccs3)cc2C1=O	33.4	-2.9%	?	-7.1%
O=C(NCc1ccco1)c1cccnc1Cl	-11.1	?	?	0.3%
CCN(CC)S(=O)(=O)c1cc(NS(=O)(=O)c2cccc(Cl)c2)ccc1C	75.0	-4.0%	17.8µM*	3.5%
COc1ccccc1NS(=O)(=O)c1cccc(NC(=O)c2sc3ccccc3c2Cl)c1	·	·	-6.1%	-4.7%
Cc1ccc(S(=O)(=O)NCCc2ccccc2)cc1	20.5	-6.2%	-6.3%	-0.9%
CCOc1cc(/C=N/NS(=O)(=O)c2ccccc2)ccc1OS(=O)(=O)c1ccc(C)cc1	-13.6	-13.0%	8.91µM*	-2.6%
CCN1C(=O)CC(Sc2ccccc2C(=O)O)C1=O (configuration not stated)	?	0.5%	-0.1%	-5.3%
CC(=O)N1C(=O)/C(=C2\SC(=S)N(c3c(C)n(C)n(-c4ccccc4)c3=O)C2=O)c2ccccc21	-18.3	-4.3%	10µM*	1.7%
COc1ccc(/C=N/NC(=O)c2ccc3nc[nH]c3c2)cc1OC	·	·	·	-5.6%
O=C(O)CCCCCn1c(O)c(C=C2N=c3ccccc3=N2)sc1=S	?	?	-15.0%	-1.7%
O=C(c1ccccc1F)N1CCN(c2ccc([N+](=O)[O-])c(NCC3CCCO3)c2)CC1 (configuration not stated)	·	·	11.2µM*	6.3%
CCCn1c(N2CCC(Cc3ccccc3)CC2)nc2c1c(=O)[nH]c(=O)n2C	-18.7	-7.6%	?	6.8%
SMILES	PNC inhibitor	HPGD block	ALDH1A1 block	KDM4E inh
CC(=O)C1C(c2ccc([N+](=O)[O-])cc2)c2c(noc2C)CC1(C)O (configuration not stated)	·	·	·	1.5%
CCC(C)c1ccccc1NC(=O)COC(=O)CCc1cc(OC)c(OC)c(OC)c1 (configuration not stated)	33.3	-3.3%	7.7%	0.8%
O=C(c1cc(O)c(O)c([N+](=O)[O-])c1)c1ccccc1F	·	14.1µM*	12.6µM*	11.2µM*
CCOC(=O)/C(C#N)=N/Nc1c(C)n(C)n(-c2ccccc2)c1=O	·	·	7.94µM*	?
COc1ccc(N=c2oc3c(OC)cccc3cc2C(=O)NCc2ccco2)cc1OC	14.7	-14.7%	0.355µM*	-9.0%
COc1ccccc1NS(=O)(=O)c1cccc(NC(=O)Nc2cccc(Cl)c2)c1	-85.8*	-21.1%	0.7%	-2.9%
COc1ccc(C(=O)CNc2ccccc2CO)cc1	·	·	14.1µM*	-4.6%
COc1ccc(NC(=O)CC2C(=O)N(c3cccc(C)c3)C(=O)N2C2CCCCC2)cc1 (configuration not stated)	?	0.4%	-2.3%	-2.9%
O=C(OC(c1ccc(NS(=O)(=O)c2ccccc2)cc1)(C(F)(F)F)C(F)(F)F)c1ccccc1	-25.5	-12.0%	-2.7%	-3.9%
CCCSC1=N/C(=C/c2ccsc2)C(=O)N1c1ccccc1	16.2	-18.5%	14.1µM*	?
CCOC(=O)c1c(NC(=O)C2CCCO2)sc(C(=O)OC(C)(C)C)c1C (configuration not stated)	15.6	?	14.1µM*	15.6%
O=C(O)CCCC(=O)Nc1ccc(Cl)c(Cl)c1	36.2	-4.5%	-1.7%	4.3%
O=S(=O)(NCc1ccco1)c1ccc(S(=O)(=O)N2CCCC2)cc1	·	·	8.91µM*	3.5%
CC1/C(=N/O)CC(c2ccco2)NC1c1ccco1 (configuration not stated)	51.6	-1.8%	-5.9%	8.4%
Cc1cc(Nc2ccccc2N2CCOCC2)n2ncnc2n1	-11.7	17.8µM*	4.2%	1.3%
CC(=O)OC1C(N2CCCCC2)c2c(ccc(/C=C/C(=O)N3CCCCC3)c2O)OC1(C)C (configuration not stated)	·	·	6.9%	7.08µM*
CCOC(=O)N1CCN(C(=O)COc2cccc3c2CCN(Cc2cccc(C)c2)C3=O)CC1	-9.6	-9.4%	2.8%	2.0%
CC1(C)S[C@@H]2[C@H](NC(=O)COc3ccccc3)C(=O)N2[C@H]1C(=O)O	·	-9.1%	0.1%	·
Clc1ccc(C2=NN=C3COc4ccccc4N3C2)cc1	46.8	20µM*	6.5%	-2.6%
CCCCOc1ccc2c(c1)C(=O)c1cc(O)ccc1-2	·	·	39.8µM*	-16.2%
CC(=O)Nc1ccc(S(=O)(=O)Oc2ccc(C(=S)N3CCC(O)CC3)cc2)cc1	22.9	31.6µM*	3.6%	-3.4%
O=C(C1=C[C@@H](C2CCCCC2)C[C@@H](OCCCCO)O1)N1CCOCC1	·	·	?	0.7%
CCOC(=O)c1c(N)sc(C(=O)N2CCCC2)c1C	?	?	-8.3%	0.9%
O=C(O)/C=C\C(=O)Nc1cccc2c1-c1ccccc1C2=O	·	-17.8%	1.0%[13.5 µM]	·
O=C(CNC1CCCCC1)Nc1cc(S(=O)(=O)N2CCOCC2)ccc1Cl	·	·	-0.1%	117.4%
SMILES	PNC inhibitor	HPGD block	ALDH1A1 block	KDM4E inh
CN(C)S(=O)(=O)c1cc(NC(=O)CSc2nn(-c3ccc(Cl)cc3)c(=S)s2)ccc1Cl	8.3	-9.2%	?	-4.5%
O=C(Nc1ccccc1Br)C1CC(=O)N(c2ccc3c4c(cccc24)CC3)C1 (configuration not stated)	47.1	-15.3%	20µM*	0.8%
Cn1c(N)c(C(=O)COC(=O)c2cncc(Br)c2)c(=O)n(C)c1=O	·	·	11.2µM*	-17.8%
Cc1cc(Cl)ccc1NC(=S)NCCC(c1ccccc1)c1ccccc1	-86.0*	-6.9%	0.2%	-6.7%
O=C1CC[C@](CCc2nc3ccccc3[nH]2)(c2ccccc2)C(=O)N1	·	-2.7%	20.0%[13.5 µM]	·
Fc1ccc(-c2nnc(Cc3ccc(Cl)cc3)o2)cc1	·	·	·	1.5%

Screening data as filed in PubChem.
